We go through 14 molecules from PubChem BioAssay (EPA / NIEHS).

Results filed as inconclusive are left out. The source made the active and inactive calls. The calls were made as follows: active = hit-call score of the fitted dose curve at least 0.9, where 1 is the maximum; inconclusive = response in the unintended direction; inactive = score below 0.9.

The target in this test is Retinoic acid receptor alpha (Homo sapiens) (UniProt P10276). Nature of the test: ATG_RARa_TRANS: Attagene TRANS-FACTORIAL HepG2 Assay for human Retinoic Acid Receptor alpha (RARa) (AID 2283005). The procedure: ATG_TRANS is a cell-based, multiplexed-readout assay that uses HepG2, a human liver cell line, with measurements taken at 24 hours after chemical dosing in a 24-well plate.ATG_RARa_TRANS is one of 30 assay component(s) measured or calculated from the ATG_TRANS assay. It is designed to make measurements of mRNA induction, a form of inducible reporter, as detected with fluorescence intensity signals by Reverse transcription polymerase chain reaction (RT-PCR) and Capillary electrophoresis technology.Data from the assay component ATG_RARa_TRANS was analyzed into 1 assay endpoint. This assay endpoint, ATG_RARa_TRANS, was analyzed in the positive analysis fitting direction relative to DMSO as the negative control and baseline of activity. Using a type of inducible reporter, measures of mRNA for gain-of-signal activity can be used to understand the reporter gene at the transcription factor-level as they relate to the gene RARA. Furthermore, this assay endpoint can be referred to as a primary readout, because this assay has produced multiple assay endpoints where this one serves a reporter gene function. To generalize the intended target to other relatable targets, this assay endpoint is annotated to the nuclear receptor intended target family, where the subfamily is non-steroidal.
Sequence of Retinoic acid receptor alpha (Homo sapiens) (P10276 whole entry, looked up): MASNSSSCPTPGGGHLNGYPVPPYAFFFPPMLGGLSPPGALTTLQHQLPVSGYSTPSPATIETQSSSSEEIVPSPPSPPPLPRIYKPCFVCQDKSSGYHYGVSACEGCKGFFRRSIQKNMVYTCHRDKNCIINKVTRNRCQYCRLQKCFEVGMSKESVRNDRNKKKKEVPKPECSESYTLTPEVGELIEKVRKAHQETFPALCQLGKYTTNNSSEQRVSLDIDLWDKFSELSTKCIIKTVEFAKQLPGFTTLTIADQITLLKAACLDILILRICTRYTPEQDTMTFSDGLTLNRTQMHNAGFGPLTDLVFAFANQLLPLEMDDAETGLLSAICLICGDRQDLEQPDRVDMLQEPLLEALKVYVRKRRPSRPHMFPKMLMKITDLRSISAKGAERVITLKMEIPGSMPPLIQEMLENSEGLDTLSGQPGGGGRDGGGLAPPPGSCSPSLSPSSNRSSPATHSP
Human liver HepG2 cells are transiently transfected with multiple reporter transcription units (MRTUs) in 6-well plates using FuGene 6 reagent (Roche; 3 ml FuGene/1 mg DNA). The MRTU constructs are regulated by a cis-regulating element (promoter). […] A major difference between the CIS and TRANS system is that in CIS activities of endogenous TFs are measured, whereas the TRANS assay evaluates changes in activities of exogenous, chimeric NR-Gal4 proteins. […] At the end of 24 hour incubation, total RNA was isolated using TriZol reagent (Invitrogen). The isolated RNA is then reverse-transcribed using oligo(dT) primer and Mo-MLV reverse transcriptase (Invitrogen) with DNAse I (Ambion) treatment for 30 min. The one-tenth of the produced cDNA was amplified by PCR using Taq DNA polymerase (Invitrogen) and two reporter sequence-specific primers. The PCR products were fluorescently labeled by primer extension with 6-arboxyfluorescein (6-FAM) 5'-labeled reporter sequence-specific primer (2 min at 95 C, 20 s at 68 C and 10 min at 72 C) and these products were digested with 5U of HpaI (New England Biolabs) for 2h at 37 C. The fragments were purified using Qiaquick PCR columns (Qiagen), analyzed on an ABI 3130xL genetic analyzer (Applied Biosystems) with peak positions identified by using a set of X-rhodamine (ROX)-labeled MapMarker1000 molecular weight standards (BioVentures). The raw capillary electrophoresis data was processed using Attagraph software (Attagene).
With `CC(C)COC(=O)CCCCC(=O)OCC(C)C`, the molecule was classed as inactive.

For `N[C@@H](Cc1c[nH]c2ccccc12)C(=O)O`, the outcome was inactive.

Regarding `Nc1nc(=S)c2[nH]cnc2[nH]1`, the molecule was called inactive.

As for `Cc1cc(Cc2ccc(N)c(C)c2)ccc1N`, the result was inactive.

Take `Oc1ccc(O)cc1`: the outcome was inactive.

In the case of `CCN(CC)CCOc1ccc(C(=C(Cl)c2ccccc2)c2ccccc2)cc1`, the outcome was inactive.

In the case of `Oc1ccccc1O`, the molecule was called inactive.

`CCCCCCCCCCCCCCCCO`: the outcome was inactive.

For `O=C1OC(c2ccc(O)cc2)(c2ccc(O)cc2)c2ccccc21`, the result was inactive.

For the molecule `NC=O`, the outcome was inactive.

`NC1CCCCC1`: the molecule was classed as inactive.

As for `Cc1ccc(-c2cc(C(F)(F)F)nn2-c2ccc(S(N)(=O)=O)cc2)cc1`, the molecule was called inactive.

Take `CC(COCC(C)OC(=O)c1ccccc1)OC(=O)c1ccccc1` (centres undefined): the call was inactive.

Regarding `O=[Si]=O`, the call was inactive.
